Laboratory results taken from the supplement of paper PMC10849652.
The full data set covers some 7,900 targets. This sample favours those with a hit. About 0.6% of all pairs of compound and target were hits.

Assays:
Experiment in all cases: log2 fold change, soluble protein after heating vs DMSO (PISA); higher = thermal stabilisation; K562 cells, 10 uM, 30 min; active = over 0.2 and 3.5 SD of the protein, either way, in both replicates (recomputed)
[1] = compound: C1COCCN1CCN2C3=CC=CC=C3N=C2NC(=O)C4=CC(=CC=C4)[N+](=O)[O-] [IRAK-1-4 Inhibitor I]
Method in brief: (§1)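 K562 cells at 2×10^6 cells/mL were treated with 10 μM compound for 30 min. Aliquots were heated for 3 min across 48°C-58°C, pooled, and extracted in PBS with 0.5% NP-40 at 4°C; soluble protein was the supernatant after 21,000xg for 90 min. Soluble protein was quantified by TMTpro 16plex LC-MS/MS with channel sums equalised, and reported as log2 fold change in thermal stability against DMSO controls, with values from duplicates.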

[2] = compound: C=CC(=O)N1CCC[C@@H](n2nc(-c3ccc(Oc4ccccc4)cc3)c3c(N)ncnc32)C1 [ibrutinib]
Method in brief: as §1

[3] = compound: CC(=O)c1cnc2ccc(-c3cc(Cl)c(O)c(Cl)c3)nc2c1N[C@H]1CC[C@H](CN(C)C)CC1
Method in brief: as §1

[4] = compound: CC(C)(C)Cn1c(N)nc2ccc(-c3[nH]c(C(C)(C)C)nc3-c3ccc(F)cc3)nc21 [ralimetinib]
Method in brief: as §1

[5] = compound: CC(C)(O)CC(=O)NCCn1ccc2ncnc(Nc3ccc(Oc4cccc(C(F)(F)F)c4)c(Cl)c3)c21
Method in brief: as §1

[6] = compound: CC(C)C1=C2N=C(C=C(N2N=C1)NCC3=CC=CC=C3)NCCCCCCN
Method in brief: as §1

[7] = compound: CC(C)C[C@@H](C=O)NC(=O)[C@H](CC(C)C)NC(=O)[C@H](CC(C)C)NC(=O)OCc1ccccc1
Method in brief: as §1

[8] = compound: CC(C)N(C[C@H]1O[C@@H](n2cnc3c(N)ncnc32)[C@H](O)[C@@H]1O)[C@H]1C[C@@H](CCc2nc3cc(C(C)(C)C)ccc3[nH]2)C1 [pinometostat]
Method in brief: as §1

[9] = compound: CC1=C(C(CC(=O)N1)C2=CC=C(C=C2)C(F)(F)F)C(=O)NC3=C(C=C4C(=C3)C=NN4)F
Method in brief: as §1

[10] = compound: CC1=C(C2=C(C=C1)C(=O)C3=CC=CC=C3N2CCCN)C
Method in brief: as §1

Measured: log2 fold change

CDC123 (UniProt O75794)
Chain of UniProt O75794 (O75794 whole entry, looked up): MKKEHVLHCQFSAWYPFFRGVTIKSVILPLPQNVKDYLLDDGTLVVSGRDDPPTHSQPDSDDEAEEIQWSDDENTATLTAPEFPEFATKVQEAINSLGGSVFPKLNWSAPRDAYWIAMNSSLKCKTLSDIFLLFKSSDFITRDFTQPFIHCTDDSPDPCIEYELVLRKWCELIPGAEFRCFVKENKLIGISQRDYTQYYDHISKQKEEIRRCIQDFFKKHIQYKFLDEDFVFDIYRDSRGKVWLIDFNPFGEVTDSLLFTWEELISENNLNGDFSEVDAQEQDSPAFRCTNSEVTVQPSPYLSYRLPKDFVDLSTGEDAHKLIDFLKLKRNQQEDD
inactive: [1] -0.023 | [2] -0.009 | [3] -0.026 | [4] -0.015 | [5] -0.088 | [6] -0.05 | [7] 0.037 | [8] -0.009 | [9] 0 | [10] 0.001

CDK5 (UniProt Q00535)
inactive: [1] 0.008 | [2] -0.009 | [3] 0.038 | [4] 0.032 | [5] -0.07 | [6] -0.021 | [7] 0.043 | [8] 0.024 | [9] 0.038 | [10] 0.028

CHST10 (UniProt O43529)
Chain of UniProt O43529 (O43529 whole entry, looked up): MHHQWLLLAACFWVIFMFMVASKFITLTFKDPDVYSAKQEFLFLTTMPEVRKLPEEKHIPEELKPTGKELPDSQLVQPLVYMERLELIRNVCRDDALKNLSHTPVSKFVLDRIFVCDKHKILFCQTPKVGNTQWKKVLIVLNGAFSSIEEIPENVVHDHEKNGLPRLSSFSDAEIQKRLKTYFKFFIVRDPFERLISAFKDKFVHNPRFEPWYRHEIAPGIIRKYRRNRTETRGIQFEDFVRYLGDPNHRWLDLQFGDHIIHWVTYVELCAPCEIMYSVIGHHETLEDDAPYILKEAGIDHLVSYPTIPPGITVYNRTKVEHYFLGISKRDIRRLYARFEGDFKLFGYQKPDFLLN
active: [6] -0.435
inactive: [1] 0.056 | [2] -0.062 | [3] -0.135 | [4] 0.059 | [5] 0.042 | [7] -0.003 | [8] 0.082 | [9] 0.025 | [10] 0.036

CD53 (UniProt P19397)
inactive: [1] 0.097 | [2] 0.033 | [3] -0.026 | [4] -0.24 | [5] -0.021 | [6] 0.229 | [7] 0.051 | [8] -0.014 | [9] -0.004 | [10] 0.105

CCAR2 isoform 2 (UniProt Q8N163)
Chain of UniProt Q8N163 (Q8N163 whole entry, looked up): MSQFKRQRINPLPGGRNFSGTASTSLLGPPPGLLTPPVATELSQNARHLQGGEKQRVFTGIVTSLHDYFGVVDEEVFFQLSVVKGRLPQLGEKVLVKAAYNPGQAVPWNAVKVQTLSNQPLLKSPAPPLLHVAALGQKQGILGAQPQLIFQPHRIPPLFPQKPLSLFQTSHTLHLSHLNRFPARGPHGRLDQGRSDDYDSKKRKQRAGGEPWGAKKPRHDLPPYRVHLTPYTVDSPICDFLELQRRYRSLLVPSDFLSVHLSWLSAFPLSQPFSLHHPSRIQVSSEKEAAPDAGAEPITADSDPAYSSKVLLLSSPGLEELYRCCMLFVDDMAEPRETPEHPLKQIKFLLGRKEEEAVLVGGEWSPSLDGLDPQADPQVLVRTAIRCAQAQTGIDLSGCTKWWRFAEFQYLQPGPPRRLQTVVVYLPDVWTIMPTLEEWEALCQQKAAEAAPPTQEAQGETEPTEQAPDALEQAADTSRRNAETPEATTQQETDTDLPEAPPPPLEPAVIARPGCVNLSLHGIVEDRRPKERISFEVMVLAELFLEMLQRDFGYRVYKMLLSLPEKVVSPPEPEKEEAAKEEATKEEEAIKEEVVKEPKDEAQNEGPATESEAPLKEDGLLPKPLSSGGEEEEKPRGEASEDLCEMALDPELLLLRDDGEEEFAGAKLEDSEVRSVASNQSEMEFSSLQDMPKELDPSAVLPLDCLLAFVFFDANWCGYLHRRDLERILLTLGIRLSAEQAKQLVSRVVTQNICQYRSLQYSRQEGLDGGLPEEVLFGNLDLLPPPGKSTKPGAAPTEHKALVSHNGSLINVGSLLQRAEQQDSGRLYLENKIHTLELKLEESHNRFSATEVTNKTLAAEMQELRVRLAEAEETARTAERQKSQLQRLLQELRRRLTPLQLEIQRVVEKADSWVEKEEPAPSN
active: [6] -0.477
inactive: [1] -0.111 | [2] -0.061 | [3] -0.037 | [4] 0.027 | [5] -0.222 | [7] -0.004 | [8] -0.039 | [9] 0.111 | [10] -0.252

C4A (UniProt P0C0L4)
Chain of UniProt P0C0L4 (P0C0L4 whole entry, looked up): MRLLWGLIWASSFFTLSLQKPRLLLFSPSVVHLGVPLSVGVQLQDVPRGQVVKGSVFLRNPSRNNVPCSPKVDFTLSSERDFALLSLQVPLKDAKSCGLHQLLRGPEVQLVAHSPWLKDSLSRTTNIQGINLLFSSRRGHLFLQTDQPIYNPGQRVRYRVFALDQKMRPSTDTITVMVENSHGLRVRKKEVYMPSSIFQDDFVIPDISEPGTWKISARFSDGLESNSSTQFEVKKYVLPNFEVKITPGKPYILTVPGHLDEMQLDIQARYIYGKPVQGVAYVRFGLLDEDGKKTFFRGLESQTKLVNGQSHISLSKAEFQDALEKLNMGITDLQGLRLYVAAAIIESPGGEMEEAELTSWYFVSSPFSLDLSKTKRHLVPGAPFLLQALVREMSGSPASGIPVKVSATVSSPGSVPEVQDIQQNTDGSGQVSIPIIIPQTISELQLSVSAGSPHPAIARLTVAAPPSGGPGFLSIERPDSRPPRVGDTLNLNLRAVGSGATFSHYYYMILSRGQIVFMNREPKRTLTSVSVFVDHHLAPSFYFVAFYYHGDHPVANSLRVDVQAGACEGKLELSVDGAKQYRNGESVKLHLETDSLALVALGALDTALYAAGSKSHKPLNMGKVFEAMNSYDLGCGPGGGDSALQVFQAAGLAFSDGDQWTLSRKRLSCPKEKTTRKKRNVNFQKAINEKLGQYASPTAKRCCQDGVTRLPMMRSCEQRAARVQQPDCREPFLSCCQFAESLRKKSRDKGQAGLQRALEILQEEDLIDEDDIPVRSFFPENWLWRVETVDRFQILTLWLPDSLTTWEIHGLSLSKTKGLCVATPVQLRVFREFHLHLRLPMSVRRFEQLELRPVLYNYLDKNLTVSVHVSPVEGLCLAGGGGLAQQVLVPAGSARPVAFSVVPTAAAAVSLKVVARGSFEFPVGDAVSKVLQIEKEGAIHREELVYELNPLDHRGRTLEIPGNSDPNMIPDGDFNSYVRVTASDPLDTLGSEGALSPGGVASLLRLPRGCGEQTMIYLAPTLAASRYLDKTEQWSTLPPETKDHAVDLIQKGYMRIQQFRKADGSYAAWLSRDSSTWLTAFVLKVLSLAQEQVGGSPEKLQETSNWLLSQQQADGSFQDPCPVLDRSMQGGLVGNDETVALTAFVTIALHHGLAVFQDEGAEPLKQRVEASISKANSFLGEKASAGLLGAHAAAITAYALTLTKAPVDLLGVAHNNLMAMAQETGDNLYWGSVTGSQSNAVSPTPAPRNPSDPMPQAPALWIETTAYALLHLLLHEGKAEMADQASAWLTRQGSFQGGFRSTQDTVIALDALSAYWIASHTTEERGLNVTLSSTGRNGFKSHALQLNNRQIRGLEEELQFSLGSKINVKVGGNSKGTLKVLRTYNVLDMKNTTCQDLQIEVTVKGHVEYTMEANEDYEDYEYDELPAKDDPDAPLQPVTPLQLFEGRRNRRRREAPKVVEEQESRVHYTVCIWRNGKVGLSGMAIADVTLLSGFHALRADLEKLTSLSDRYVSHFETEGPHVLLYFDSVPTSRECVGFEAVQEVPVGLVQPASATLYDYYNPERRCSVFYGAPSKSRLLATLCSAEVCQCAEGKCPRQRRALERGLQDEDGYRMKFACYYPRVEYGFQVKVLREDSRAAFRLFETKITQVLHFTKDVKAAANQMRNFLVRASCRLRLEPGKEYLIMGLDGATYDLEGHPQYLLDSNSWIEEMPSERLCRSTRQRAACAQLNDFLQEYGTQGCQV
inactive: [1] 0.017 | [2] 0.08 | [3] -0.01 | [4] -0.083 | [5] 0.226 | [6] 0.111 | [7] 0.01 | [8] -0.11 | [9] 0.086 | [10] -0.192

CDK16 isoform 2 (UniProt Q00536)
Chain of UniProt Q00536 (Q00536 whole entry, looked up): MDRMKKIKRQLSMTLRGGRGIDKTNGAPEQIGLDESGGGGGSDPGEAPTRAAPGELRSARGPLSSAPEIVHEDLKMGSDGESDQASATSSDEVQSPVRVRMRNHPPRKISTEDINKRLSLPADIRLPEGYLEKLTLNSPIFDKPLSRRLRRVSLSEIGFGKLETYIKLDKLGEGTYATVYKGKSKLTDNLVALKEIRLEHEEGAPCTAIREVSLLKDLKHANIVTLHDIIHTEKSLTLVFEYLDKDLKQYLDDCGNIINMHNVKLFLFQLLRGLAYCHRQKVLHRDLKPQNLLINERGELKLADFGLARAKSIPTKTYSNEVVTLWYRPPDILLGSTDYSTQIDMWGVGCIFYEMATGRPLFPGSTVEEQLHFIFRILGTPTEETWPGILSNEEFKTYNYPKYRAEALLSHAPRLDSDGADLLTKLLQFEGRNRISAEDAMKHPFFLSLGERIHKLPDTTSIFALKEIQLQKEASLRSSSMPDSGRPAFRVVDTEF
active: [3] 0.843
inactive: [1] -0.029 | [2] -0.018 | [4] 0.05 | [5] -0.031 | [6] 0.069 | [7] 0.059 | [8] 0.016 | [9] -0.03 | [10] 0.025

CA1 (UniProt P00915)
Chain of UniProt P00915 (P00915 whole entry, looked up): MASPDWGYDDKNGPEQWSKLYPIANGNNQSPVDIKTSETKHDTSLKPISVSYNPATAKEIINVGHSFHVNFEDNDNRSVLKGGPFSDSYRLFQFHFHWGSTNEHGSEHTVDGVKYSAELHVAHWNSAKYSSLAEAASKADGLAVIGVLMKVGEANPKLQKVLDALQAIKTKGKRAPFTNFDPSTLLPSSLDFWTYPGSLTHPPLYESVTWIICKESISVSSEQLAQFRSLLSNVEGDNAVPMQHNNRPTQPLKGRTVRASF
inactive: [1] 0.068 | [2] -0.02 | [3] 0.003 | [4] 0.017 | [5] -0.031 | [6] 0.119 | [7] -0.011 | [8] -0.006 | [9] -0.019 | [10] -0.043

C4orf33 (UniProt Q8N1A6)
inactive: [1] 0.038 | [2] 0.137 | [3] -0.049 | [4] -0.073 | [5] 0.005 | [6] -0.076 | [7] 0.032 | [8] 0 | [9] -0.01 | [10] -0.03

CHMP4B (UniProt Q9H444)
inactive: [1] 0.068 | [2] -0.024 | [3] 0.015 | [4] 0.039 | [5] 0.015 | [6] 0.014 | [7] -0.003 | [8] -0.032 | [9] 0.046 | [10] -0.011

COPS8 (UniProt Q99627)
inactive: [1] -0.006 | [2] 0.039 | [3] -0.011 | [4] -0.042 | [5] 0.031 | [6] 0.043 | [7] 0.027 | [8] -0.021 | [9] -0.006 | [10] 0.13

CDC42BPA isoform 6 (UniProt Q5VT25)
active: [3] -1.07
inactive: [1] -0.025 | [2] -0.09 | [4] 0.094 | [5] -0.02 | [6] -0.193 | [7] 0.043 | [8] 0.029 | [9] -0.192 | [10] 0.132

CIZ1 (UniProt Q9ULV3)
Chain of UniProt Q9ULV3 (Q9ULV3 whole entry, looked up): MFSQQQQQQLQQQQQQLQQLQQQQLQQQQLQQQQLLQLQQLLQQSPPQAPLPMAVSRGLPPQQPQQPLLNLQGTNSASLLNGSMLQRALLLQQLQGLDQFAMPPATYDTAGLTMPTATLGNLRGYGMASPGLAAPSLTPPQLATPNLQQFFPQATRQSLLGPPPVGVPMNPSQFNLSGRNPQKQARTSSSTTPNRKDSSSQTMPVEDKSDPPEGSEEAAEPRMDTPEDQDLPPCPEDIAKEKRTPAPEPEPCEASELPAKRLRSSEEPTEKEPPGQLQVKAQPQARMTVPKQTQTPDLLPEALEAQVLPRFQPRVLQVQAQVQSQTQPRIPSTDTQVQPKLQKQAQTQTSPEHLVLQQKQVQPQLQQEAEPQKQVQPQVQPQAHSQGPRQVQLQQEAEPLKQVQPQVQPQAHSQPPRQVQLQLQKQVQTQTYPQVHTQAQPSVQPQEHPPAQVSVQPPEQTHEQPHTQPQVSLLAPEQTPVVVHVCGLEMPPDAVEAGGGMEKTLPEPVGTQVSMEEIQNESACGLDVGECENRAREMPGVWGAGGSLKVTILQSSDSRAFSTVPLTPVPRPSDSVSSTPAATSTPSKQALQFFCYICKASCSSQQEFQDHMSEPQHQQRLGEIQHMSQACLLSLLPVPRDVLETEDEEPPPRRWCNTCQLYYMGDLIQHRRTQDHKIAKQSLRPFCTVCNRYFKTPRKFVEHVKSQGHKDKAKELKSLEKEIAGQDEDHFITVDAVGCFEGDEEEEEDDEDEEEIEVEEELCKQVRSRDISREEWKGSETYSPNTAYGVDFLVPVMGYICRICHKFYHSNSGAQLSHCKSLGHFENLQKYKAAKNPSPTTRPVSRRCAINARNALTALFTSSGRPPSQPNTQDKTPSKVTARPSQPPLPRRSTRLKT
inactive: [1] 0.013 | [2] -0.03 | [3] -0.044 | [4] 0.056 | [5] -0.056 | [6] 0.035 | [7] 0.053 | [8] -0.02 | [9] -0.02
active: [10] -0.248

CHST11 (UniProt Q9NPF2)
inactive: [1] -0.002 | [2] -0.032 | [3] 0.063 | [4] -0.406 | [5] 0.057 | [6] -0.257 | [7] -0.17 | [8] 0.084 | [9] -0.006 | [10] -0.058

CDK5RAP3 isoform 4 (UniProt Q96JB5)
inactive: [1] -0.051 | [2] -0.068 | [3] -0.005 | [4] -0.015 | [5] -0.062 | [6] -0.056 | [7] -0.002 | [8] 0.017 | [9] -0.031 | [10] 0.009
